# Compound activity: PubChem BioAssay, several laboratories
# TRPM1 prom inh: reduces MITF-dependent TRPM1 promoter luciferase signal | actives 0.83% (n = 330,000) | AID 488899 | inhibition, % at 12.5 µM | SK-MEL-5 TRPM1 promoter luciferase, 24 h;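 active = mean inhibition across replicates of 60% or more, whatever share of single replicates reaches that level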
# HIF-2a inh: blocks HIF-2a reporter activity. actives 0.72% (n = 360,000). inhibition, % at 18.8 µM. 786-0 RCC cells HIF-2a reporter, luciferase luminescence, overnight;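 active = inhibition of the luminescence signal of 40% or more relative to plate controls, in a single-dose primary screen at 18.75 µM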
# Shn3 3UTR inh: reduces Shn3 3'UTR luciferase signal in osteoblasts; Clone20 osteoblast Shn3 3'UTR firefly luciferase, 24 h; actives 0.52% (n = 360,000); AID 588674; inhibition, % at 12.5 µM;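 active = mean inhibition of at least 75% with every replicate also reaching 75%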;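 note: 0% = median of neutral control wells and 100% = pilot-screen positive control compound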
# LMP1 NFkB inh: inhibitors of Epstein-Barr LMP1-induced NF-kappaB reporter; LMP1-induced NF-kappaB luciferase reporter cells, luminescence; inhibition, % at 12.5 µM; actives 0.69% (n = 350,000); AID 504558; in the data active = inhibition above about 41%;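 note: 0% = neutral control wells and 100% = reference inhibitor control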
# TROY NFkB inh: inhibitors of TROY-dependent NF-kB signaling; Q293 LMP1-TROYcd NF-kB luciferase reporter, 4 h; inhibition, % at 10 µM; actives 0.98% (n = 360,000); AID 1347056;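 active = compounds whose plate-normalised and pattern-corrected inhibition of the luciferase reporter signal at the single screening dose is 50% or more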
# TWEAK Fn14 block: blocks TWEAK-Fn14 interaction in a reporter cell assay. TWEAK-stimulated Fn14 reporter cells, luciferase luminescence, 8 h. inhibition, % at 10 µM. actives 2% (n = 360,000); in the data active = inhibition above about 50%
# The depositor's hits bear a star; . = no result shown. Sampled rows, rich in hits. Any-hit rate of the full collection: about 3.4%.
SMILES,TRPM1 prom inh,HIF-2a inh,Shn3 3UTR inh,LMP1 NFkB inh,TROY NFkB inh,TWEAK Fn14 block
O=c1cc(CSc2nnc(-c3cccs3)n2Cc2ccccc2)nc2sc3ccccc3n12,21,-11,73,3,45,53*
COc1ccc(-c2cc(=O)oc3c(C)c(O)c(CN(C)C)cc23)cc1,1,19,5,3,60*,23
CC(C)c1ccc(NC(=S)NCc2cccs2)cc1,-46,-152,-50,-40,-5,-3
O=c1c2c(nc3cc(-c4ccccc4Cl)[nH]n13)CCS2,-73,-144,-65,-14,-2,63*
C(=N\Nc1nncc2ccccc12)/c1ccccn1,48,-45,68,30,-19,74*
COC(=O)c1ccc(-c2ccc(C(c3c(C)[nH][nH]c3=O)c3c(C)[nH][nH]c3=O)o2)cc1,43,-25,30,-1,13,56*
COc1cc(/C=N/Nc2nc(-c3ccc(S(=O)(=O)N(C)C)cc3)cs2)ccc1O,25,-19,.,5,12,81*
CCN(CC)CCNc1ccc(CO)c2oc3ccccc3c(=O)c12,.,40*,-4,1,-30,-30
CCOC(=O)c1nn(-c2c(C)n(C)n(-c3ccccc3)c2=O)cc1O,12,9,14,4,.,61*
O=C(COC(=O)c1ccc(Cl)c(S(=O)(=O)N2CCCCCC2)c1)NCc1ccccc1,.,9,-4,-3,28,5
CCOc1cc(/C=N/N=C/c2ccc(O)c(OCC)c2)ccc1O,14,-6,6,-5,-2,-17
O=C1Nc2ccccc2/C1=C\C(=O)c1ccccc1,10,12,65,2,20,44
CCCC(NS(=O)(=O)c1ccc(-c2ccc(=O)[nH]n2)s1)c1cccs1 (stereo not drawn),-22,-61,-10,-13,35,58*
COc1ccc(CCNc2ncnc3sc(C)cc23)cc1OC,43,7,89*,26,32,76*
Cc1ccc(C(=O)NCC(=O)N2CCN(c3ccccc3O)CC2)s1,.,-13,-3,0,3,14
Oc1ccc(Cl)cc1Cc1cc(Cl)ccc1O,5,-8,25,7,54*,54*
COc1ccc(S(=O)(=O)Oc2ccc3ccccc3c2)cc1,-43,-216,-15,-19,-33,-18
O=C(NCC1CCCO1)c1cccc2c1C(=O)c1ccc(N3CCC(Cc4ccccc4)CC3)cc1S2(=O)=O (stereo not drawn),25,27,18,19,56*,90*
O=C(Nc1ccc(NC(=O)c2ccccc2F)cn1)c1ccco1,-1,-1,10,23,23,53*
O=[N+]([O-])c1ccc(N2N=C(c3ccccc3)CC2c2ccccc2O)cc1 (stereo not drawn),3,0,56,6,60*,81*
CCOc1ccc(NS(=O)(=O)c2ccc(C(=O)NCCN3CCOCC3)cc2)cc1,-2,3,-1,2,0,8
Cc1ccc(NCCN(C)C)c2c(=O)c3cc(O)ccc3sc12,93*,24,42,45*,-76,-116
CC(=O)Oc1ccc(C(=O)NCCc2ccccc2)cc1,-34,-34,-50,-2,18,60*
COc1ccc(C(=O)NCC(=O)OCC(=O)NC2CCCCCC2)cc1,6,3,11,4,4,2
CSc1ccc(OC2(C)CCN(Cc3ccc4c(c3)OCCO4)C2)cc1 (stereo not drawn),.,-6,-19,.,3,-10
SMILES,TRPM1 prom inh,HIF-2a inh,Shn3 3UTR inh,LMP1 NFkB inh,TROY NFkB inh,TWEAK Fn14 block
O=C(C[C@H]1C=C[C@@H](NC(=O)Cc2cccnc2)[C@@H](CO)O1)NCc1ccc2c(c1)OCO2,.,-2,.,.,.,.
CC(=O)Nc1nc2c(s1)CCc1ccccc1-2,13,-45,9,-4,-15,57*
Cc1ccc2nc(Nc3nc(CSc4nnnn4-c4ccccc4)cc(=O)[nH]3)nc(C)c2c1,19,13,-16,12,6,46
Cc1cn(CC(=O)NCCCn2ccnc2)c(=O)[nH]c1=O,-4,5,-16,10,-11,-4
C[C@H](CO)N1C[C@H](C)[C@@H](CN(C)CC2CCCCC2)Oc2ccc(NC(=O)Cn3cnnn3)cc2C1=O,-12,7,-3,-3,-16,5
Cc1cc(OCC(=O)Nc2cnn(CCCC(=O)O)c2)ccc1Cl,-3,3,-11,59*,16,-4
